Source: PubChem BioAssay (NCI)
The panel holds about 79,000 compounds, 15% with a hit somewhere; the sample as a whole holds those more often. Activity calls are given as the source filed them. Rule as the data show it: active = growth inhibition above about 70%; inactive = the rest.

Assays:
[1] = NCI Yeast Anticancer Drug Screen. Data for the rad52 strain (AID 147);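 also: 0% = growth of vehicle-treated control cultures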; details: S. cerevisiae rad52 mutant growth inhibition, stronger effect = higher value
Summary of the method: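 Compounds are applied to a genetically defined yeast strain lacking normal DNA damage repair, and inhibition of growth is expressed relative to cultures given vehicle only.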

[2] = NCI Yeast Anticancer Drug Screen. Data for the wt1 strain (AID 149);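 also: 0% = growth of vehicle-treated wt1 cultures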; details: S. cerevisiae wt1 strain (SPY 50644) growth inhibition, stronger effect = higher value
Summary of the method: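 Readout: yeast growth inhibition, normalised to vehicle controls, in the wt1 strain exposed to test compounds.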

[3] = NCI Yeast Anticancer Drug Screen. Data for the rad50EPP+ strain (AID 151);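 also: 0% = growth of vehicle-treated control cultures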; details: S. cerevisiae rad50 mutant strain, stronger effect = higher value
Summary of the method: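 Compounds were applied to the rad50EPP+ yeast strain, which bears a defined DNA repair alteration, and growth inhibition was determined relative to vehicle-treated cultures.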

[4] = NCI Yeast Anticancer Drug Screen. Data for the mgt1 strain (AID 153); details: S. cerevisiae mgt1 mutant growth inhibition, stronger effect = higher value
Summary of the method: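 Strain: mgt1 yeast, one of a set carrying defined DNA damage repair or cell cycle control alterations. Compound-treated growth compared with vehicle.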

[5] = NCI Yeast Anticancer Drug Screen. Data for the rad50 strain (AID 155);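 also: 0% = growth of vehicle-only cultures of the same strain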; details: S. cerevisiae rad50 strain growth inhibition, stronger effect = higher value
Summary of the method: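 Compounds were tested on a yeast strain with an engineered DNA damage repair alteration; the reported value is growth inhibition normalised to vehicle treatment.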

[6] = NCI Yeast Anticancer Drug Screen. Data for the mec2-1 strain (AID 157); details: S. cerevisiae mec2-1 strain, stronger effect = higher value
Summary of the method: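 Strain: mec2-1 (DNA repair/cell cycle alteration). Compound exposure, then growth measured; inhibition expressed relative to vehicle.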

[7] = NCI Yeast Anticancer Drug Screen. Data for the rad14 strain (AID 159);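 also: 0% = growth of vehicle-treated control cultures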; details: S. cerevisiae rad14 strain growth inhibition, stronger effect = higher value
Summary of the method: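 Compound-treated yeast with a defined DNA-repair lesion; growth inhibition normalised to vehicle-treated cultures.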

[8] = NCI Yeast Anticancer Drug Screen. Data for the sgs1 mgt1 strain (AID 161);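 also: 0% = growth of cultures given vehicle only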; details: S. cerevisiae sgs1 mgt1 strain, stronger effect = higher value
Summary of the method: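 Mutant yeast exposed to compound; growth scored against vehicle-only wells.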

[9] = NCI Yeast Anticancer Drug Screen. Data for the cln2 rad14 strain (AID 165);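 also: 0% = growth equal to vehicle treated cultures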; details: S. cerevisiae cln2 rad14 strain, stronger effect = higher value
Summary of the method: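 Compounds are applied to the cln2 rad14 yeast strain, and growth is then compared with that of vehicle-treated cultures to give inhibition.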

[10] = NCI Yeast Anticancer Drug Screen. Data for the bub3 strain (AID 167); details: S. cerevisiae bub3 mutant strain, stronger effect = higher value
Summary of the method: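 Growth of a checkpoint-deficient yeast mutant is measured after compound exposure. Values represent inhibition relative to vehicle.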

[11] = NCI Yeast Anticancer Drug Screen. Data for the wt2 strain (AID 169);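 also: 0% = growth of vehicle-treated yeast cultures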; details: S. cerevisiae wt2 strain growth inhibition, stronger effect = higher value
Summary of the method: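 This strain belongs to a panel of yeast strains with defined genetic alterations in DNA damage repair or cell cycle control. Compounds are applied, and growth inhibition is measured against vehicle-treated cultures.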

[12] = NCI Yeast Anticancer Drug Screen. Data for the mlh1 strain (AID 171);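 also: 0% = growth of vehicle-treated control cultures of the same strain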; details: S. cerevisiae mlh1 strain growth inhibition, stronger effect = higher value
Summary of the method: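 Growth of the mutant yeast strain after compound exposure, expressed as inhibition relative to vehicle-only controls.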

[13] = NCI Yeast Anticancer Drug Screen. Data for the sgs1 strain (AID 173);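 also: 0% = growth of vehicle-only control cultures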; details: S. cerevisiae sgs1 mutant, stronger effect = higher value
Summary of the method: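 Growth of a yeast strain bearing a defined genetic alteration is measured after compound treatment. Inhibition is expressed relative to vehicle-only controls.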

[14] = NCI Yeast Anticancer Drug Screen. Data for the mlh1 rad18 strain (AID 175); details: S. cerevisiae mlh1 rad18 strain growth inhibition, stronger effect = higher value
Summary of the method: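 Read-out is yeast growth inhibition, calculated against vehicle-only controls. The compound was applied to a strain engineered with DNA damage repair alterations.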

[15] = NCI Yeast Anticancer Drug Screen. Data for the rad18 strain (AID 177); details: S. cerevisiae rad18 mutant growth inhibition, stronger effect = higher value
Summary of the method: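 Growth of the mutant yeast strain after compound exposure, normalised to vehicle-only cultures.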

[16] = NCI Yeast Anticancer Drug Screen. Data for the CLN2oe strain (AID 163);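 also: 0% = growth of vehicle-only control cultures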; details: S. cerevisiae CLN2oe strain, stronger effect = higher value
Summary of the method: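 Growth of a genetically modified yeast strain is measured after compound exposure and compared with cultures given vehicle alone.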

[17] = at 5.0 µM (retest, dose inferred, filed as 0.5)
[18] = at 50.0 µM (retest, dose inferred, filed as 5.0)

Measured: growth inhibition

Nc1ccc(S(=O)(=O)Nc2ccc(Nc3c4ccccc4nc4ccccc34)cc2)cc1
active: [1]; at 11.0 µM 88% | [1]; at 33.0 µM 93% | [1]; at 100.0 µM 95% | [3]; at 11.0 µM 77% | [3]; at 33.0 µM 76% | [3]; at 100.0 µM 79% | [5]; at 11.0 µM 86% | [5]; at 33.0 µM 93% | [5]; [18] 87% | [5]; at 50.0 µM 79.1% | [5]; at 100.0 µM 94% | [6]; at 100.0 µM 77% | [13]; at 100.0 µM 79%
inactive: [1]; at 1.2 µM 21% | [1]; at 3.7 µM 69% | [2]; at 1.2 µM 2% | [2]; at 3.7 µM 19% | [2]; at 11.0 µM 18% | [2]; at 33.0 µM 18% | [2]; at 100.0 µM 43% | [3]; at 1.2 µM 8% | [3]; at 3.7 µM 56% | [4]; at 1.2 µM 4% | [4]; at 3.7 µM 4% | [4]; at 11.0 µM 3% | [4]; at 33.0 µM 13% | [4]; at 100.0 µM 50% | [5]; at 1.2 µM 22% | [5]; at 3.7 µM 66% | [5]; [17] 59% | [6]; at 1.2 µM 0% | [6]; at 3.7 µM 11% | [6]; [17] -24% | [6]; at 11.0 µM 6% | [6]; at 33.0 µM 19% | [6]; [18] 31% | [6]; at 50.0 µM 57.4% | [7]; at 1.2 µM 7% | [7]; at 3.7 µM 18% | [7]; at 11.0 µM 14% | [7]; at 33.0 µM 25% | [7]; at 100.0 µM 58% | [8]; [17] -7% | [8]; [18] 19% | [8]; at 50.0 µM 21% | [9]; [17] -3% | [9]; [18] 7% | [9]; at 50.0 µM 13.8% | [10]; at 1.2 µM 8% | [10]; at 3.7 µM 31% | [10]; [17] -18% | [10]; at 11.0 µM 15% | [10]; at 33.0 µM 4% | [10]; [18] -4% | [10]; at 50.0 µM -22.1% | [10]; at 100.0 µM 39% | [11]; at 1.2 µM -42% | [11]; at 3.7 µM -39% | [11]; at 11.0 µM -38% | [11]; at 33.0 µM -30% | [11]; at 100.0 µM 60% | [12]; at 1.2 µM 4% | [12]; at 3.7 µM 24% | [12]; at 11.0 µM 23% | [12]; at 33.0 µM 24% | [12]; at 100.0 µM 60% | [13]; at 1.2 µM 8% | [13]; at 3.7 µM 17% | [13]; at 11.0 µM 24% | [13]; at 33.0 µM 43% | [14]; [17] 0% | [14]; [18] 19% | [15]; at 1.2 µM 17% | [15]; at 3.7 µM 11% | [15]; at 11.0 µM 6% | [15]; at 33.0 µM 6% | [15]; at 100.0 µM 58%

O=C1c2c(O)cccc2-c2nn(CCNCCO)c3ccc(NCCNCCO)c1c23
inactive: [1]; at 1.2 µM 17% | [1]; at 3.7 µM 43% | [2]; at 1.2 µM 8% | [2]; at 3.7 µM -2% | [2]; at 11.0 µM 11% | [2]; at 33.0 µM 2% | [2]; at 100.0 µM -4% | [3]; at 1.2 µM 15% | [3]; at 3.7 µM 19% | [3]; at 11.0 µM 39% | [3]; at 33.0 µM 54% | [4]; at 1.2 µM 16% | [4]; at 3.7 µM 11% | [4]; at 11.0 µM -3% | [4]; at 33.0 µM -10% | [4]; at 100.0 µM 2% | [5]; at 1.2 µM 26% | [5]; at 3.7 µM 42% | [5]; [17] 27% | [6]; at 1.2 µM 42% | [6]; at 3.7 µM 29% | [6]; [17] -25% | [6]; at 11.0 µM 40% | [6]; at 33.0 µM 10% | [6]; [18] -14% | [6]; at 50.0 µM 20.4% | [6]; at 100.0 µM 39% | [7]; at 1.2 µM -3% | [7]; at 3.7 µM -2% | [7]; at 11.0 µM -21% | [7]; at 33.0 µM -13% | [7]; at 100.0 µM 2% | [8]; [17] 1% | [8]; [18] -2% | [8]; at 50.0 µM 7% | [16]; at 1.2 µM 26% | [16]; at 3.7 µM 22% | [16]; at 11.0 µM 21% | [16]; at 33.0 µM 5% | [16]; at 100.0 µM 18% | [9]; [17] 26% | [9]; [18] 14% | [9]; at 50.0 µM -7.2% | [10]; at 1.2 µM 1% | [10]; at 3.7 µM -9% | [10]; [17] -24% | [10]; at 11.0 µM -15% | [10]; at 33.0 µM -30% | [10]; [18] -13% | [10]; at 50.0 µM -19.2% | [10]; at 100.0 µM -26% | [11]; at 1.2 µM -46% | [11]; at 3.7 µM -27% | [11]; at 11.0 µM -41% | [11]; at 33.0 µM -53% | [11]; at 100.0 µM -42% | [12]; at 1.2 µM 29% | [12]; at 3.7 µM 7% | [12]; at 11.0 µM 15% | [12]; at 33.0 µM 13% | [12]; at 100.0 µM 21% | [13]; at 1.2 µM 7% | [13]; at 3.7 µM 5% | [13]; at 11.0 µM 7% | [13]; at 33.0 µM 11% | [13]; at 100.0 µM 28% | [14]; [17] -6% | [14]; [18] -7%
active: [1]; at 11.0 µM 73% | [1]; at 33.0 µM 81% | [1]; at 100.0 µM 87% | [3]; at 100.0 µM 77% | [5]; at 11.0 µM 74% | [5]; at 33.0 µM 85% | [5]; [18] 79% | [5]; at 50.0 µM 76.9% | [5]; at 100.0 µM 87%

NCc1c(O)ccc2ccccc12
inactive: [1]; at 1.2 µM -17% | [1]; at 3.7 µM -11% | [1]; at 11.0 µM -1% | [1]; at 33.0 µM 64% | [2]; at 1.2 µM 8% | [2]; at 3.7 µM 11% | [2]; at 11.0 µM 27% | [3]; at 1.2 µM -5% | [3]; at 3.7 µM -18% | [3]; at 11.0 µM 10% | [3]; at 33.0 µM 52% | [4]; at 1.2 µM -2% | [4]; at 3.7 µM -7% | [4]; at 11.0 µM 3% | [5]; at 1.2 µM -11% | [5]; at 3.7 µM -10% | [5]; [17] -150% | [5]; at 11.0 µM 2% | [6]; at 1.2 µM -3% | [6]; at 3.7 µM -1%
active: [1]; at 100.0 µM 99% | [2]; at 33.0 µM 90% | [2]; at 100.0 µM 99% | [3]; at 100.0 µM 88% | [4]; at 33.0 µM 98% | [4]; at 100.0 µM 99% | [5]; at 33.0 µM 92% | [5]; [18] 83% | [5]; at 50.0 µM 89.2% | [5]; at 100.0 µM 98%
